From PubChem BioAssay
Pol iota inh: inhibitors of human DNA polymerase iota; Q9UNA4; Pol iota fluorescent replication assay, 10 min; Potency, µM (top dose mostly 115 µM), hits mostly inhibitors; 1% of 390,000 active; AID 588590
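Pol iota at 10 nM preincubated 15 min with compounds at room temperature; reaction started with fluorescent substrate, 50 nM final. Fluorescence read kinetically at 0 and 10 min; buffer-only wells as negative control.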
Pol eta inh-1: DNA polymerase eta (human) inhibition | 1.2% of 390,000 active | recombinant Pol eta, fluorescent DNA replication assay | Potency, µM (highest dose often 114 µM), usual class: inhibitors | AID 588591 | Q9Y253
Target sequence (Q9Y253 whole entry, looked up): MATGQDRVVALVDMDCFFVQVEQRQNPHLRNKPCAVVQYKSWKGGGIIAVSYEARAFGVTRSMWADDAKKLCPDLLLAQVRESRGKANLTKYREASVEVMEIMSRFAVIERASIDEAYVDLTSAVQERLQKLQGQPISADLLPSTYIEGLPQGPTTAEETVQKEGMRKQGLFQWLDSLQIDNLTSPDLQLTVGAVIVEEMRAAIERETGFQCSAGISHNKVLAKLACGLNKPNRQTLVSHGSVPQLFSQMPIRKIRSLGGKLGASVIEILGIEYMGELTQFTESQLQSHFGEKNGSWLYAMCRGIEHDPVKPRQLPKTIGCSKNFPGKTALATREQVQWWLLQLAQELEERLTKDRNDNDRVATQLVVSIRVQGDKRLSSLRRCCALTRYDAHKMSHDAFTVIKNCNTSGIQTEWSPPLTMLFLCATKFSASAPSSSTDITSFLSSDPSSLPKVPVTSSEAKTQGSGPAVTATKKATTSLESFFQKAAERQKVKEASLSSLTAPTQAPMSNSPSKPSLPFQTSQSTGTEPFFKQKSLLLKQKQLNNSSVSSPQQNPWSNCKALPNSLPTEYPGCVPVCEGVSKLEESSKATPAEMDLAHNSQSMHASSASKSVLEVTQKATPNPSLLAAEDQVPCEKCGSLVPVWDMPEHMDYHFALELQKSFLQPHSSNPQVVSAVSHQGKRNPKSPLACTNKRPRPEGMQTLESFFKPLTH
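Pol eta (10 nM) was preincubated with compounds for 15 min at room temperature, after which fluorescent replication substrate (50 nM final) was added to start the reaction. Fluorescence was read kinetically at 0 and 10 min.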
WRN inhibitor: inhibitors of human WRN helicase; Q14191; WRN helicase unwinding, fluorescent forked duplex, kinetic; Potency, µM (series often up to 114 µM), hits mostly inhibitors; 0.46% of 360,000 active; AID 651768; also: nearly all actives have a fitted effect of over 55% in size
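Primary qHTS, 1536-well format. 20 nM WRN + compound, 15 min RT; start with 100 nM forked fluorophore/quencher duplex, 2 mM ATP (final); kinetic read ex 525/em 598 nm.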
FEN1 inh: inhibitors of human flap endonuclease 1. Recombinant FEN1 flap cleavage, fluorescence, 15 min. Potency, µM (highest dose often 114 µM), most hits filed as inhibitors. 0.35% of 390,000 active; also: nearly all actives have a fitted effect of over 65% in size
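Recombinant FEN1 (10 nM) was preincubated with pin-transferred compounds for 15 min at room temperature, then flap DNA substrate (50 nM final) was added. Plates were read at 0 and 15 min, and normalized concentration–response data were fitted to a four-parameter Hill equation.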
POLB inh: DNA polymerase beta (human) inhibition; P06746; Pol beta primer extension/strand displacement, fluorescence kinetic; Potency, µM (top dose mostly 114 µM), hits mostly inhibitors; 1.3% of 340,000 active; AID 485314
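Enzyme-only controls used 10 nM Pol beta; buffer lacking enzyme served as negative control. Compound preincubated 15 min, then 50 nM substrate added; 0 and 10 min reads at room temperature.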
Pol kappa inh-1: blocks human DNA polymerase kappa activity; Q9UBT6; purified Pol kappa, fluorescent DNA synthesis assay, 10 min; Potency, µM (highest dose often 107 µM), usual class: inhibitors; 0.53% of 400,000 active
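Pol kappa 10 nM + cpd, 15 min RT; start w/ substrate 50 nM final; fluorescence kinetic read, 0 and 10 min. Neg ctrl: buffer, no enzyme.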
GALK confirm: confirmation of human galactokinase (GALK) inhibitors; shares compounds with Pol eta inh-1; 70% of 150 active; Potency, µM (doses to about 115 µM), usual class: inhibitors; AID 2015; purified GALK, Kinase-Glo ATP depletion luminescence
Redox cycling: generates H2O2 by redox cycling, flagging GALK artifacts. shares compounds with Pol eta inh-1. Phenol red-HRP H2O2 redox cycling, absorbance 600 nm. Potency, µM (top dose mostly 115 µM), actives largely listed as inhibitors. 40% of 150 active. AID 2035
HEK293 tox: reduces HEK-293 cell viability in GALK counter-screen | AID 2547 | HEK-293 viability, ATP luminescence (CellTiter-Glo), 24/48 h | Potency, µM (top dose mostly 46.1 µM), usual class: inhibitors | 10% of 170 active | shares compounds with Pol eta inh-1
Pol kappa inh-2: confirmation of human DNA polymerase kappa inhibitors. shares compounds with Pol eta inh-1. purified Pol-kappa, fluorescent strand-displacement substrate. Potency, µM, hits mostly inhibitors. 76% of 920 active. AID 720501
Pol eta inh-2: confirmation of human DNA polymerase eta inhibitors | AID 720502 | 64% of 2,600 active | Potency, µM, actives largely listed as inhibitors | shares compounds with Pol eta inh-1 | Pol eta primer extension, TAMRA/BHQ fluorescence, 10 min
Numbers stand for hits; [ ] = remark or other dose. Hits are enriched below; roughly 2.4% of the tested compounds scored in any of these assays. Calls follow the shape of the dose curve; as a rule, active = well fitted curve in the direction sought with a large enough effect; inconclusive = small, poorly fitted or top-dose-only effect, or another doubt; inactive = no such curve, though single readings can be large; an effect the other way counts as inactive or inconclusive.

Results for O=C(NCc1ccccn1)[C@@H]1CCCN1C(=O)[C@@H]1CCCN1C(=O)c1cccc2ccccc12 ?
WRN inhibitor: inactive

Results for Cc1noc(C)c1S(=O)(=O)NC(=O)C1(C)CCN1C(=O)C1(c2ccc(Cl)cc2)CCC1 (configuration not stated) ?
WRN inhibitor: inactive

Results for O=C(Nc1ccc(S(=O)(=O)Nc2ncccn2)cc1)C1=NN(c2ccccc2)C(=O)CC1 ?
Pol iota inh: inconclusive; Pol eta inh-1: 35µM; WRN inhibitor: inactive[11.6 µM]; FEN1 inh: inactive; POLB inh: inactive; Pol kappa inh-1: inactive; Pol eta inh-2: 67

What do the screens show for `COc1ccc(C2=C(C)C(N3CCN(c4ccc(OC)cc4)CC3)=NS2(=O)=O)cc1`?
Pol iota inh: inactive; Pol eta inh-1: inactive; FEN1 inh: inactive; POLB inh: inactive; Pol kappa inh-1: inactive

What do the screens show for `Cc1cc(NC(=O)c2cc(S(=O)(=O)N3CCCCC3)ccc2C)no1`?
Pol iota inh: inconclusive; Pol eta inh-1: 22µM; WRN inhibitor: inactive; FEN1 inh: inactive; Pol kappa inh-1: inconclusive; Pol eta inh-2: inconclusive

How did O=C(Nc1sc2c(c1C(=O)O)CCC2)c1ccccc1 do in these assays?
Pol iota inh: inconclusive; Pol eta inh-1: 13µM; WRN inhibitor: inconclusive; FEN1 inh: inactive; POLB inh: 20µM; Pol kappa inh-1: inconclusive; Pol eta inh-2: 76

How did COc1ccc(Cn2cc(CN3CC(N4CCN(CCO)CC4)CS3(=O)=O)nn2)cc1 (configuration not stated) do in these assays?
WRN inhibitor: inactive

What do the screens show for `O=C1NNC(c2ccccc2)=N/C1=C\c1ccccc1`?
Pol iota inh: inconclusive; Pol eta inh-1: inactive; WRN inhibitor: inactive; FEN1 inh: inactive; POLB inh: inactive; Pol kappa inh-1: inactive

What do the screens show for `CC(=O)Nc1ccc(NC(=O)CSc2nnc(NC(=O)c3ccc(Br)o3)s2)cc1`?
Pol iota inh: inconclusive; Pol eta inh-1: 14.1µM; WRN inhibitor: 56.2µM; FEN1 inh: inactive; POLB inh: 50.1µM; Pol kappa inh-1: inactive; Pol kappa inh-2: inconclusive; Pol eta inh-2: inconclusive

How did CC(C)c1nnc(NC(=O)c2nc(S(=O)(=O)Cc3ccc(F)cc3)ncc2Cl)s1 do in these assays?
Pol iota inh: inconclusive; Pol eta inh-1: inactive; WRN inhibitor: inactive; FEN1 inh: inactive; POLB inh: inactive; Pol kappa inh-1: inactive

What do the screens show for `Oc1c(Br)cc(Br)cc1/C=N/n1c(-c2ccccc2)n[nH]c1=S`?
Pol iota inh: inactive; Pol eta inh-1: inactive; WRN inhibitor: inactive; FEN1 inh: inactive; POLB inh: inactive; Pol kappa inh-1: inactive

How did CC(C)CCCC(C)C1CCC2C3CC[C@H]4CC(=O)CC[C@@]4(C)C3CC[C@@]12C (some centres not stated) do in these assays?
Pol kappa inh-1: inactive

How did O=C(Nc1ccc2cn[nH]c2c1)c1c(Cl)cccc1Cl do in these assays?
Pol iota inh: inactive; Pol eta inh-1: inactive; WRN inhibitor: inactive; FEN1 inh: inactive; POLB inh: inactive; Pol kappa inh-1: inactive

What do the screens show for `COc1ccc(OC)c(CCNc2ncnc3onc(-c4ccc(F)cc4)c23)c1`?
Pol iota inh: inactive; Pol eta inh-1: inactive; FEN1 inh: inactive; POLB inh: inactive; Pol kappa inh-1: inactive

Results for COc1cccc(-n2ccnc2SCC(=O)Nc2nc3ccc(C)cc3s2)c1 ?
Pol iota inh: inactive; Pol eta inh-1: inactive; FEN1 inh: inactive; POLB inh: inactive; Pol kappa inh-1: inactive

How did CC(C(=O)NCc1ccccc1)N1Cc2ccccc2C1=O (configuration not stated) do in these assays?
Pol iota inh: inactive; Pol eta inh-1: inactive; FEN1 inh: inactive; POLB inh: inactive; Pol kappa inh-1: inactive

What do the screens show for `O=C(O)c1ccccc1C1=Nc2ccc(O)cc2Oc2cc(O)ccc21`?
Pol iota inh: 39.8µM; Pol eta inh-1: inconclusive; WRN inhibitor: inconclusive; FEN1 inh: inactive; POLB inh: 50.1µM; Pol kappa inh-1: inactive; Pol kappa inh-2: inconclusive

How did O=[n+]1c2c(n([O-])c3cc(F)ccc31)CCCC2 do in these assays?
Pol iota inh: inactive; Pol eta inh-1: inactive; WRN inhibitor: inactive; FEN1 inh: inactive; POLB inh: inactive; Pol kappa inh-1: inactive

How did CC(=O)Nc1ccc(Nc2nc3ccccc3nc2NS(=O)(=O)c2ccc(Cl)c([N+](=O)[O-])c2)cc1 do in these assays?
Pol iota inh: inconclusive; Pol eta inh-1: 22.4µM; WRN inhibitor: inconclusive; FEN1 inh: inactive; Pol kappa inh-1: inconclusive; Pol eta inh-2: inconclusive

What do the screens show for `CCCCCn1c(=O)[nH]c2cc(C(=O)NCc3ccc(OC)cc3)ccc2c1=O`?
Pol iota inh: inactive; Pol eta inh-1: inactive; FEN1 inh: inactive; POLB inh: inactive; Pol kappa inh-1: inactive

Results for CC(=O)Oc1ccc(C(=O)Nc2cccc(C(=O)c3cccc(NC(=O)c4ccc(OC(C)=O)cc4)c3)c2)cc1 ?
Pol iota inh: 7.9µM; Pol eta inh-1: 3.2µM; WRN inhibitor: inconclusive; FEN1 inh: inconclusive; POLB inh: 13µM; Pol kappa inh-1: inconclusive; Pol eta inh-2: 54

Results for Nc1nc2c(ncn2[C@@H]2O[C@H](CNC(=O)[C@H](N)Cc3cncn3COCc3ccccc3)[C@@H](O)[C@H]2O)c(=O)[nH]1 ?
WRN inhibitor: inactive

Results for CC(=O)Oc1ccc(CN2C(=O)C(CCc3ccccc3)ON=C2c2cnccn2)cc1 (configuration not stated) ?
WRN inhibitor: inactive

How did CC(=O)Nc1ccccc1C do in these assays?
Pol iota inh: inconclusive; Pol eta inh-1: inactive; WRN inhibitor: inactive; FEN1 inh: inactive; Pol kappa inh-1: inactive
